Laboratory results as given in the supplement of paper PMC11732987, “Enantioselective OTUD7B fragment discovery through chemoproteomics screening and high-throughput optimisation” (Communications Chemistry, 2025).

How the values were obtained:
Test in all cases: log2 ratio of Biotin-Ahx-Ub-VS probe labelling (fragment/DMSO); higher = less target engagement (more negative = stronger competition), active = hit call of the paper (q ≤ 0.05, log2 ratio ≤ -1)
Settings in all cases: compound concentration: 200 uM; treatment time: 3 h
USP9X = USP9X (UniProt Q93008)
Chain of USP9X (Q93008 whole entry, the tested form may be a part): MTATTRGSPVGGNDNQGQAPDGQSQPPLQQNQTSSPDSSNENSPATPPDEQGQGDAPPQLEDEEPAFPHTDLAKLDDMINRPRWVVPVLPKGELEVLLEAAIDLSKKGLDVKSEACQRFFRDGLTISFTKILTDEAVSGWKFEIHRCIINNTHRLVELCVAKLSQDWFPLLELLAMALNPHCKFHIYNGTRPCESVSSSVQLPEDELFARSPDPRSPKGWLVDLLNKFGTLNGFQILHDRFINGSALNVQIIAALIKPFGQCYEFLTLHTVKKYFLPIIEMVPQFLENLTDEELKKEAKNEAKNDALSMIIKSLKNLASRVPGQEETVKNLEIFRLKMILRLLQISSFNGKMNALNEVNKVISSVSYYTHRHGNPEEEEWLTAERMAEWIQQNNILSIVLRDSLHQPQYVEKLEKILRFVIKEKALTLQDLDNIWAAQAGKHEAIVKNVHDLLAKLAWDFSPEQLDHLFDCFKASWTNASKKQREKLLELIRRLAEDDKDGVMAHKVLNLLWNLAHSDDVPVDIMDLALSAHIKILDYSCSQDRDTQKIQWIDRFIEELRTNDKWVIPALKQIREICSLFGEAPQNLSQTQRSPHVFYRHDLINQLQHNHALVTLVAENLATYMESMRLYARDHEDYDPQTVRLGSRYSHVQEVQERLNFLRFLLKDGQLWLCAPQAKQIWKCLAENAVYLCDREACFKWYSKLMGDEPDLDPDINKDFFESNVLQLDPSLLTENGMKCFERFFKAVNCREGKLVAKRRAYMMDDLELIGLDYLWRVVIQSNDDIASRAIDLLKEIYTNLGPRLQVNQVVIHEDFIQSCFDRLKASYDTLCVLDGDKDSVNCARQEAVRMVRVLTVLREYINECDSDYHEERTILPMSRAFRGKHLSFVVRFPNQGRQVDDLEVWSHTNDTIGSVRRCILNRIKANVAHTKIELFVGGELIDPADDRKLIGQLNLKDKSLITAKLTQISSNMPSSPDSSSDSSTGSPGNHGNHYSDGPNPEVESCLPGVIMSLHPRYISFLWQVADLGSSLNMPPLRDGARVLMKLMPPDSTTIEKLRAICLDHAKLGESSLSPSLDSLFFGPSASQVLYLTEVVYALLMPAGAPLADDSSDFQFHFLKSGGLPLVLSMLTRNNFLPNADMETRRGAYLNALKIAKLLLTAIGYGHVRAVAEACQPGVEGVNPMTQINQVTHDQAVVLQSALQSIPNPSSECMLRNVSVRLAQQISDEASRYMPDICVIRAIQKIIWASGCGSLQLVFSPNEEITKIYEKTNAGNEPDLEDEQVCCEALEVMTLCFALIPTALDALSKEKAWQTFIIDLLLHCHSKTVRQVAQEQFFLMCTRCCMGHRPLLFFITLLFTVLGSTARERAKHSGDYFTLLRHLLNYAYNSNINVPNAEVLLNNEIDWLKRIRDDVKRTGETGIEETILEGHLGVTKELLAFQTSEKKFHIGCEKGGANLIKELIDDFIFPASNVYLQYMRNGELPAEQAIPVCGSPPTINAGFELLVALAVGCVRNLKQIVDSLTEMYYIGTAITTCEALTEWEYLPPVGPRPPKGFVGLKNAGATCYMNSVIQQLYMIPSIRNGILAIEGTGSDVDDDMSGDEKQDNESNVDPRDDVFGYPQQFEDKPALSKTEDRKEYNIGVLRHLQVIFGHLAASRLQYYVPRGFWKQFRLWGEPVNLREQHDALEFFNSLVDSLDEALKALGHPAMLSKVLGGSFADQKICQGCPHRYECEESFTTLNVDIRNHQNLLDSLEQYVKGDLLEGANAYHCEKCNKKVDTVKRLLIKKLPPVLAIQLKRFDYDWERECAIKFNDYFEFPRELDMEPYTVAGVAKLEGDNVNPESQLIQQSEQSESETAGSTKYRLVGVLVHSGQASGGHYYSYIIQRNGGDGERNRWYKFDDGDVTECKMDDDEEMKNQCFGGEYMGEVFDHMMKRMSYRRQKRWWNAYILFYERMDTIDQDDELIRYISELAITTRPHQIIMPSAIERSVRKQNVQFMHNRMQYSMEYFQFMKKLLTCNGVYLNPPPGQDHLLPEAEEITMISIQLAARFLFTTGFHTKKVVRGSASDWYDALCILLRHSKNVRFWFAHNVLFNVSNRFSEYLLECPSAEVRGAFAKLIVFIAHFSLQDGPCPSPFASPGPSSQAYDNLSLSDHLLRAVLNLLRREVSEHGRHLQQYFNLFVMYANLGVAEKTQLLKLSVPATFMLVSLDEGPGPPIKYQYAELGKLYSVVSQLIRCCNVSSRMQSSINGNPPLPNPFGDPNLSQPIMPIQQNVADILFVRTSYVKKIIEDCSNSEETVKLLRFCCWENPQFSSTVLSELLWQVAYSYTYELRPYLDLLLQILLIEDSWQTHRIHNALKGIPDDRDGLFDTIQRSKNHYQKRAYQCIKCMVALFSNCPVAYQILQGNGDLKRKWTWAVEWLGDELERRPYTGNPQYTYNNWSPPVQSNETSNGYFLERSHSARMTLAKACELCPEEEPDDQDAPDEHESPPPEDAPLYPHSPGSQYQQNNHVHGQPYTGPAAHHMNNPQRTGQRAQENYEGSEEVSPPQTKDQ
In short: (§1)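 HEK293T lysate (495 µg per sample, in Tris/CHAPS/IGEPAL buffer with protease inhibitors) was treated in triplicate with fragment at 200 µM or with DMSO for 3 h. It was then treated with Biotin-Ahx-Ub-VS (0.5 µM final) for 1 h. Labelled DUBs were NeutrAvidin-enriched, digested with LysC and trypsin, and run by diaPASEF LC-MS/MS. Spectronaut label-free quantities were global-median-normalised. Values are average log2 ratios fragment/DMSO by unpaired t-test, using proteins with ≥2 unique peptides.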

UniProt O00487 = target: UniProt O00487
Chain of UniProt O00487 (O00487 whole entry): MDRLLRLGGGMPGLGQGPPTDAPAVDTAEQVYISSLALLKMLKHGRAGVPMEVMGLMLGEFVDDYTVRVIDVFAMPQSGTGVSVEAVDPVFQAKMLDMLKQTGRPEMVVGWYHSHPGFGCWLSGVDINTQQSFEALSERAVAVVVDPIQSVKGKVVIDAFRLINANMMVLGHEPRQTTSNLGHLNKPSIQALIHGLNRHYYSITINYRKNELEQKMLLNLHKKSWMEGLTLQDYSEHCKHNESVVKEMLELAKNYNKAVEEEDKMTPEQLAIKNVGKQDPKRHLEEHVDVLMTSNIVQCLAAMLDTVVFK
In short: as §1

UniProt O00507 = target: UniProt O00507
In short: as §1

UniProt P51784 = target: UniProt P51784
Chain of UniProt P51784 (P51784 whole entry): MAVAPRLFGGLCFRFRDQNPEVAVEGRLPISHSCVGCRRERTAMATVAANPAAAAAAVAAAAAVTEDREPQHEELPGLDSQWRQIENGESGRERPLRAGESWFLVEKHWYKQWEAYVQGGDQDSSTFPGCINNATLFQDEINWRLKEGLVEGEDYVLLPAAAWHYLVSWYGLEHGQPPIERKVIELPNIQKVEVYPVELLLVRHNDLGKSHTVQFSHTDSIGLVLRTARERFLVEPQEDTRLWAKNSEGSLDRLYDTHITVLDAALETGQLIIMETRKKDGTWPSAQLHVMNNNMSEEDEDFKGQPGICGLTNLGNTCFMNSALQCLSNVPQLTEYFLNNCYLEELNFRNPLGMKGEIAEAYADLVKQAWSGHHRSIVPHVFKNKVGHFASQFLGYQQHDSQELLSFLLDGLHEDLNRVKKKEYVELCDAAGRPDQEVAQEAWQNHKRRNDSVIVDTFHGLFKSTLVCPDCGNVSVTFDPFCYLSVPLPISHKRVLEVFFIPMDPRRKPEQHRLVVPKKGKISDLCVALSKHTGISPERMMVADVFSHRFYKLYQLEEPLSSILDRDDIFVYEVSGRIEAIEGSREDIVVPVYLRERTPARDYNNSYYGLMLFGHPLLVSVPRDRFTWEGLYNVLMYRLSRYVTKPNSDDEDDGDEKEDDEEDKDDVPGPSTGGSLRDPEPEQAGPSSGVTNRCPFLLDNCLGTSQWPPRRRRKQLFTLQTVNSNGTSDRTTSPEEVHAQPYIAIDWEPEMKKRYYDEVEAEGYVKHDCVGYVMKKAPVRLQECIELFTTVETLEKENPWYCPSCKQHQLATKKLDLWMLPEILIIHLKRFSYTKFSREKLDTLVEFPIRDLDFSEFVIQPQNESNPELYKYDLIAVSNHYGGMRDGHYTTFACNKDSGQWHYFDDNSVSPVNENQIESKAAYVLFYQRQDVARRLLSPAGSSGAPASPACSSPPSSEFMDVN
In short: as §1

UniProt Q5T2D3 = target: T1, UniProt Q5T2D3
T1 sequence (whole entry): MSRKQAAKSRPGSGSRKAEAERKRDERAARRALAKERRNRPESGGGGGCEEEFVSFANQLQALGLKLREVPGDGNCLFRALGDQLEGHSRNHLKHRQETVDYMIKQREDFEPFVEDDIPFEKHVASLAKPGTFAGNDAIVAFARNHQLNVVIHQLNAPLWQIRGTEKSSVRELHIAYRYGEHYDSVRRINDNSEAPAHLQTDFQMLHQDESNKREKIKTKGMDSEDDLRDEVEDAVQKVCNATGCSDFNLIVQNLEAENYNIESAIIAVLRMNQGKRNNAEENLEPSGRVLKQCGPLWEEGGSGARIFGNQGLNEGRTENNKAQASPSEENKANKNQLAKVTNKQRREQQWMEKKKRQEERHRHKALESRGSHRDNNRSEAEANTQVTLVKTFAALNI
In short: as §1

UniProt Q8TE49 = target: T2, UniProt Q8TE49
T2 sequence (whole entry): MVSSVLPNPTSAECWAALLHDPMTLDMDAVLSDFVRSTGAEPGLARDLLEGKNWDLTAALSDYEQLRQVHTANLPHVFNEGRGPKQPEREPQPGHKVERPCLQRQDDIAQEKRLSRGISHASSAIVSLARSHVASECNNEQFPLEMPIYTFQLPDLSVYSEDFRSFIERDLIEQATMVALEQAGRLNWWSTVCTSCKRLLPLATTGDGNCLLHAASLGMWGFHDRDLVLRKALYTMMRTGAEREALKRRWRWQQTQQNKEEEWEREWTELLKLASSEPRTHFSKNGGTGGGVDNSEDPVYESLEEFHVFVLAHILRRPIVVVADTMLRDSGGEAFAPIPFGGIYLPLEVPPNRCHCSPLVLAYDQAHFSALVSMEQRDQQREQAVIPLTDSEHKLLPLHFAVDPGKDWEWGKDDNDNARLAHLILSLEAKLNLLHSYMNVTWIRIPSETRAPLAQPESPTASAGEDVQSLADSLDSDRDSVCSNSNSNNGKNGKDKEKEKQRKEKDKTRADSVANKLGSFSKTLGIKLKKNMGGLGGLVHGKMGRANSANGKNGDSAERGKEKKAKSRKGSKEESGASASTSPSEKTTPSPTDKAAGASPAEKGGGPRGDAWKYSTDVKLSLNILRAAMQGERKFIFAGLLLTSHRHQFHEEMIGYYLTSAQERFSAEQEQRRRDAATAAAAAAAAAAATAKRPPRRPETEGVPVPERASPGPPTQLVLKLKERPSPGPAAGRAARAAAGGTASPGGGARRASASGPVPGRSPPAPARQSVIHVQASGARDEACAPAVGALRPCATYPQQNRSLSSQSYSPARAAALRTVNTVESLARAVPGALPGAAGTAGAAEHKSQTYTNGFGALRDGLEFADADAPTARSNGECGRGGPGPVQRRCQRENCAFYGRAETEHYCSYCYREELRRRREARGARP
In short: as §1

UniProt Q9P2H5 = target: T3, UniProt Q9P2H5
T3 sequence (whole entry): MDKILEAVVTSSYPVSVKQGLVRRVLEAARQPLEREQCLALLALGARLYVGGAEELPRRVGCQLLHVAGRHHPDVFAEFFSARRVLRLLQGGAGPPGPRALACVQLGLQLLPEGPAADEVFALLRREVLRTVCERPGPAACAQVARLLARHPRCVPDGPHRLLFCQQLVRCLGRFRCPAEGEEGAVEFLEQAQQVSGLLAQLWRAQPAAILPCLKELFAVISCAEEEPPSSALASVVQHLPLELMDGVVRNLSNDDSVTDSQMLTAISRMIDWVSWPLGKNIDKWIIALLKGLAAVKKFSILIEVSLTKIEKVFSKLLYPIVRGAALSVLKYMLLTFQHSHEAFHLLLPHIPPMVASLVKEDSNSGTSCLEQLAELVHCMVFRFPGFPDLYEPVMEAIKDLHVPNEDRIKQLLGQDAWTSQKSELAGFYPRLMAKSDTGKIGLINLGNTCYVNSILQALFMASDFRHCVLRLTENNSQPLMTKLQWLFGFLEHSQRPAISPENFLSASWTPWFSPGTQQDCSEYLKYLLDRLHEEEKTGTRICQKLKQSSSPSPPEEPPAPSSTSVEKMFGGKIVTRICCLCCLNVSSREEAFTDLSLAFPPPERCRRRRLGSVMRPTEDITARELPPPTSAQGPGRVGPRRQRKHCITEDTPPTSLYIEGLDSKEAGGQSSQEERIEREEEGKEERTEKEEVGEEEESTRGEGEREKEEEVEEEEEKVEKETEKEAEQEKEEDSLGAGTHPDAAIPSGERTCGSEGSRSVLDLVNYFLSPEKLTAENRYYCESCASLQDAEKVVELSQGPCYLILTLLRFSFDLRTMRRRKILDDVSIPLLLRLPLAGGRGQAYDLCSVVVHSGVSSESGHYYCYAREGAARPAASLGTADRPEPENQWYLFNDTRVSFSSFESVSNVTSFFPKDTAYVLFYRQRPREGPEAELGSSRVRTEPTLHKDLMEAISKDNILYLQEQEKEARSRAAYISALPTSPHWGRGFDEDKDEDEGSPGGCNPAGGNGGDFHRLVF
In short: as §1

UniProt Q9UGI0 = target: T4, UniProt Q9UGI0
T4 sequence (whole entry): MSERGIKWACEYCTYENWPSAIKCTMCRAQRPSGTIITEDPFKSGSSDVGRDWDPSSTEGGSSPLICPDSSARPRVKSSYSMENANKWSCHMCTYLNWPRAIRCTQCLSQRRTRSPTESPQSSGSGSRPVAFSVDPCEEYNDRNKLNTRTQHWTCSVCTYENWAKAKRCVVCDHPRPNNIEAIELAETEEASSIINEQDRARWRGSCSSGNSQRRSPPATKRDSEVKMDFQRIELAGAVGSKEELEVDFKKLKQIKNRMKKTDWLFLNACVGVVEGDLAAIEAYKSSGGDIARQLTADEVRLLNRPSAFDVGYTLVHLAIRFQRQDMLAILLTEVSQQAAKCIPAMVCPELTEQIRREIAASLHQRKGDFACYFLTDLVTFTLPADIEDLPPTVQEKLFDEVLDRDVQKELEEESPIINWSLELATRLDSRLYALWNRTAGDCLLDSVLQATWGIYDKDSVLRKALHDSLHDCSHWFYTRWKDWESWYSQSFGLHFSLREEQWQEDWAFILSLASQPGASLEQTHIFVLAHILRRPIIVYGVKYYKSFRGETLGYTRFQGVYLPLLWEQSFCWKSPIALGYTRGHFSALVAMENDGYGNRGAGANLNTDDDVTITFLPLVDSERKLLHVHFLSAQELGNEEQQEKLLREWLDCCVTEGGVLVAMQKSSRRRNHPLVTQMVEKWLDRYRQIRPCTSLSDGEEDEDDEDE
In short: as §1

YOD1 = target: T5, YOD1 (UniProt Q5VVQ6)
T5 sequence (whole entry): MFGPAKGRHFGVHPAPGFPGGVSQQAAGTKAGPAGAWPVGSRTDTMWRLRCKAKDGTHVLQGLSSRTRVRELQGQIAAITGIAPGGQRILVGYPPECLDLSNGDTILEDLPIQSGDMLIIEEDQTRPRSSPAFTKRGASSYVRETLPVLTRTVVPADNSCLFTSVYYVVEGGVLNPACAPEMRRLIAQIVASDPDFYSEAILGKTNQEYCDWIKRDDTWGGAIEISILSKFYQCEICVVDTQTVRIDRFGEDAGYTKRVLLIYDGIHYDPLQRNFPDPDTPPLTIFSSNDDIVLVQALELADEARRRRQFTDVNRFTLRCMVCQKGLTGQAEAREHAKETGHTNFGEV
In short: as §1

Measured: log2 ratio of Biotin-Ahx-Ub-VS probe labelling

CC1(NC(=O)CCl)CCS(=O)(=O)C1 (centres undefined)
inactive: USP9X -0.847 | UniProt O00487 -0.00664 | UniProt O00507 -0.402 | UniProt P51784 -0.612 | UniProt Q5T2D3 -0.858 | UniProt Q9P2H5 -0.61 | UniProt Q9UGI0 -0.698 | YOD1 -0.754
active: UniProt Q8TE49 -1.44
